Results on 51 molecules are retold here after ChEMBL document CHEMBL4513216, “Probing the Open Global Health Chemical Diversity Library for Multistage-Active Starting Points for Next-Generation Antimalarials” (ACS Infect Dis, 2020).

Screen size: about 65,000 compounds; about 2,100 (3.2%) showed an effect of 50% or more. The median lay at about -52%. Only a selection was taken, and strong results are over-represented in it overall.

The test system of this test is Plasmodium falciparum. The experiment in a line: Screen against P. falciparum Asexual Blood Stage (ABS), at 5uM. Format: functional, Dd2. The conditions noted are these: tested at 5 uM.
For the molecule `O=C(CN1CCCC1Cn1cncn1)Nc1ccc(Cl)cn1` (stereo unspecified), the INHIBITION was -112%.
The same measure for `Cc1ccccc1C1(C(=O)NCCN2CCCCC2C)CCOCC1` (stereo unspecified): 28.2%; for `CN(C)Cc1cn(CC2CCCN(c3nccc4occc34)C2)nn1` (stereo unspecified): 60.5%.
The value for `CN(C)CCNC(=O)c1ccc2ccc(N(C)CC3CC3)n2c1` was 19.9%; that for `CC(=O)N1CCCCC1c1nc(N)ncc1-c1ccccc1` (stereo unspecified) was -145%.
The value for `Cc1oc(C)c(C(=O)NCc2cccnc2N(C)C)c1C` was -69.8%; that for `Cc1oc(C)c(C(=O)NCc2ccccc2CN(C)C)c1C` was 57.3%.
On to `CCc1nnc(Nc2cccc(C3CCN(C)CC3)n2)s1`, for which the INHIBITION was 6.83%.
For the molecule `Cc1cc(C)cc(CNc2ccc(C(=O)NC(C)CO)cc2)c1` (stereo unspecified), the INHIBITION was -96.7%.
Take `O=C1C(N2CCOCC2)CCCN1Cc1cccc(C(F)(F)F)c1` (stereo unspecified): the INHIBITION was -61.2%.
The value for `CCc1nc2c(s1)C(N(C)C(=O)c1csnn1)CCC2` (stereo unspecified) was -32.3%.
The value for `CC(C)N1CCc2[nH]nc(C(=O)N3CCN(C)CC3)c2C1` was 49.2%; that for `Fc1cccc(N2CCCC3(CN(Cc4ccncc4)CCO3)C2)c1` (stereo unspecified) was 38.4%; that for `CNC(=O)c1cn2cc(-c3ccccc3Cl)n(CC3CC3)c(=O)c2n1` was 54.7%.
The same measure for `Cn1cc(CNC2CCCOc3c(Cl)cccc32)cn1` (stereo unspecified): 20.3%; for `CC(=O)Nc1ccc(CN2CCCC(c3cc4ncccc4[nH]3)C2)cc1` (stereo unspecified): 42.3%.
For `COCCNc1ccc(CC2CCCNC2)cn1` (stereo unspecified), the INHIBITION is on record as -56.2%.
`Cc1cc(-c2cnc(NC3CCCC3)nc2-c2ccoc2C)on1`: the INHIBITION is listed as -65.8%.
`CC(C)c1nnc2ccc(N3CCC(C(=O)Nc4nccs4)CC3)nn12`: the INHIBITION is reported as 66.9%.
The value for `CCN1CCOC(CNCc2ccccc2OCc2cccnc2)C1` (stereo unspecified) was 28.1%.
The value for `CN1CCCCC1c1cncc(N2CCC(O)CC2)n1` (stereo unspecified) was -68.9%; that for `Cc1cnn(CCNCc2csc(-c3ccc(F)cc3)n2)c1` was -58%; that for `COCCN(C)C[C@@H]1CCC[C@@H]2CN(c3ncccn3)C[C@@H]21` was 33.9%.
The value for `COCCNc1ncc(-c2cccc(F)c2)c(-c2nccn2C)n1` was -10.2%; that for `COc1ccc(CN2C[C@H]3CC[C@@H](C2)N(Cc2snnc2C)C3)cc1` was -6.34%.
In the case of `Cc1n[nH]c(C)c1C1COCCN1C(=O)Cc1ccccc1F` (stereo unspecified), the INHIBITION is given as -105%.
The value for `O=C(NCCN1CCCC1)c1cc2c(s1)CCN2C(=O)c1ccccc1` was -40.6%; that for `C/C=C(\C)CN1C[C@H](c2cccc(OC)c2)[C@@H](N)C1` was 65.6%.
On to `Clc1cccc(Cl)c1CNCCOc1ccccn1`, for which the INHIBITION is on record as -77.7%.
The value for `Cc1cc(NC(=O)c2ccc(CN3CC[C@H](O)C3)cc2)ccc1F` was 21.2%; that for `COCCN1CCCC1c1cccc2c1OCCO2` (stereo unspecified) was -0.537%.
For `O=C1CC2(CCN(CC3CCOC3)CC2)c2ccccc2N1CC1CC1` (stereo unspecified), the INHIBITION is given as 12.4%.
For the molecule `CN(Cc1ccoc1)C(=O)C1(Oc2ccc(Cl)cc2)CCNCC1`, the INHIBITION was determined as 66.9%.
The same measure for `CCc1csc(CNc2cc(C)nc(-c3cccnc3)n2)n1`: 4.15%; for `CCOc1ccc(Cl)c(C(=O)NCCC(=O)Nc2ccccn2)n1`: 31.1%; for `CCN(C)c1cc(CNC(=O)CNC(=O)CC2CCCCC2)ccn1`: -24.9%.
The value for `COc1ccc(NCC2(O)CCNCC2)cc1OC` was -115%; that for `Nc1ncc(-c2ccc(F)cc2)c(C2CCCNC2)n1` (stereo unspecified) was 50.3%; that for `Clc1ccc2nc(N3CCC(NCCCC4CCOC4)CC3)sc2c1` (stereo unspecified) was 66.2%.
The same measure for `CO[C@@H]1CN(c2ccccc2)S(=O)(=O)[C@@]12CCN(Cc1ccccc1)C2`: -32.5%; for `c1cc(CCN2CCC(NCc3ccsc3)CC2)ccn1`: -8.86%.
On to `CCC(=O)N1CCC2(CC1)C(c1cccnc1)CC(=O)N2CCOC` (stereo unspecified), for which the INHIBITION was -104%.
The value for `CC(C)N(C)Cc1cnc2n1CCN(C(=O)Cc1ccccn1)C2` was -6.41%; that for `CCOc1ncccc1CNCc1c(C(C)C)nn(C)c1N(C)C` was -7.19%; that for `CC(C)N1CCC(c2cnc(-c3cncnc3)cn2)CC1` was -18%.
The same measure for `CC(=O)NCc1nn(C)c2c1CN(Cc1ccsc1)C2`: -24.6%.
The same measure for `O=S(=O)(c1cccs1)N1CC[C@@H](O)[C@@H]1Cc1ccncc1`: -17%.
For `Cc1cnn(CCNCC(O)COc2cc(Cl)ccc2Cl)c1` (stereo unspecified), the INHIBITION is 58%.
The same measure for `CC(C)NC(=O)CCNC(=O)CCc1cc(Cl)cs1`: -9.13%.
The value for `O=C(CCN1CCCO1)NC1CCCN(CC2CCCCC2)C1` (stereo unspecified) was -105%; that for `Cc1n[nH]c(NC(=O)c2ccc(COCC(F)(F)F)cc2)c1C` was -94.3%.
